Data on 91 molecules can be found in PubChem BioAssay AID504850 (National Center for Advancing Translational Sciences (NCATS), 2011).

Among all 2,300 compounds or so, about 1,200 (52%) were called active. Inconclusive results (about 34%) are left out. The call rests on the fitted dose curve; in most records, active means well fitted inhibition curve with a large enough effect; inconclusive means small, poorly fitted or top-dose-only effect, or effect the other way; inactive means no such curve, though single readings can be large or run the other way. So high a share suggests a set chosen from earlier hits. The list shows a part of the results. Square brackets hold non-standard residues; d marks the D form. Peptide text beside a SMILES is read from it. * marks the point of attachment. ξ: configuration not given here. ξF = NC(Cc1ccccc1)C(=O)O; Cbz = O=C(OCc1ccccc1)*
Potency means the concentration at half of the fitted maximal effect.

This assay is described as follows: Confirmation screen for delayed death inhibitors of the malarial parasite plastid, 48 hour incubation. Further: nearly all actives have a fitted effect of over 65% in size. Conditions: P. falciparum-infected erythrocytes, luciferase growth; series mostly up to 28.7 µM. The procedure, abridged: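 Single-generation (48 h, 37 C) exposure of integrated firefly luciferase-reporter P. falciparum in red cells, 0.1% parasitemia at 2% hematocrit, Albumax-supplemented RPMI. Falling luciferase signal marks parasite growth inhibition.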
For `O=C(CCCN1C(=O)/C(=C/c2cccs2)SC1=S)Nc1ccc(O)cc1`, the Potency is 11.2 µM (active). Then `Cn1c2ccccc2c(=O)c2ccc(C#Cc3ccc(N)cc3)cc21`, with 12.6 µM (active); and `CN(C)S(=O)(=O)c1ccc(Cl)c(NC(=O)CN2C(=O)NC(C)(C3CC3)C2=O)c1` (stereo unspecified), with 14.1 µM (active). In the case of `O=C(c1cc(COc2cccc(C(F)(F)F)c2)on1)N1CCC(Oc2cccnc2)CC1`, the Potency was 12.6 µM (active). The value for `CCN1CCN(c2ccc(S(=O)(=O)N3CCCCC3)cc2NC(=O)COc2cc(C)ccc2Cl)CC1` was 14.1 µM (active); that for `Cc1cccc(OCC(=O)NNc2c3ccccc3nc3ccccc23)c1` was 11.2 µM (active). The value for `CN1C(=O)Cc2cc(S(=O)(=O)N3CCN(c4cccc(C(F)(F)F)c4)CC3)ccc21` was 11.2 µM (active).

`CCCCCCn1ccc(=N)cc1`: the Potency was 7.08 µM (active). The value for `COc1ccccc1CNC(=O)CN1C(=O)NC(c2ccccc2)(c2ccc(C)c(C)c2)C1=O` (stereo unspecified) was 12.6 µM (active). In the case of `CC(NC(=O)c1ccc([N+](=O)[O-])o1)C12CC3CC(CC(C3)C1)C2` (stereo unspecified), the Potency was 12.6 µM (active).

As to `CCOC(=O)CNC(=O)C(Cc1ccccc1)NC(=O)OCc1ccccc1` (stereo unspecified) (Cbz-[ξF]-Gly-OEt), the Potency entry is “inactive”.

Regarding `CCCN1C(=O)c2ccccc2NC1c1ccc(OC)cc1O` (stereo unspecified), the Potency was 12.6 µM (active). Take `Cc1cc(NC(=O)CSCC(=O)Nc2ccccc2Oc2ccccc2)no1`: the Potency is 14.1 µM (active).

For the molecule `COc1ccc(Cl)cc1/C=C/c1ccc2cccc(O)c2n1`, the Potency is 6.31 µM (active).

Take `CCCCC1(c2ccc(F)cc2)NC(=O)N(CC(=O)N2CCN(C(=O)c3ccco3)CC2)C1=O` (stereo unspecified): the Potency is 14.1 µM (active). The value for `COc1ccc(C2c3c(ncn(CCCN4CCOCC4)c3=N)Oc3ccc4ccccc4c32)cc1OC` (stereo unspecified) was 5.01 µM (active). Then `CCCCNC(=O)c1onc(CSc2cccc3ccccc23)c1C(=O)O`, with “inactive”; and `CC(NC(=O)Nc1ccc(Cl)cc1)c1ccc2c(c1)OCO2` (stereo unspecified), with “inactive”.

Turning to `NNc1nc(-c2ccccc2Cl)c2cc(Br)ccc2n1`, the Potency is 11.2 µM (active).

Take `CCc1ccccc1Nc1nc(N)nc(COC(=O)CCNS(=O)(=O)c2ccccc2)n1`: the Potency was 12.6 µM (active). As for `COc1ccc2nc3oc(C(=O)NCc4cccs4)cc3cc2c1`, the Potency is 3.55 µM (active). For the molecule `COc1ccccc1C(=O)Nc1ccc2nc3n(c(=O)c2c1)CCCC3`, the Potency is 11.2 µM (active). As for `CN(C)S(=O)(=O)c1cccc(NC(=S)N/N=C/c2cc(Br)ccc2O)c1`, the Potency was 3.55 µM (active).

`CSCCC(NC(=O)c1ccccc1Cl)C(=O)N1CCN(C(c2ccccc2)c2ccccc2)CC1` (stereo unspecified): the Potency was 3.98 µM (active). The value for `COc1cc(/C=C/C(=O)Nc2cccnc2)cc(OC)c1OC` was 14.1 µM (active); that for `NC(=S)Nn1c(-c2ccccc2)nc2ccccc2c1=O` was “inactive”.

Turning to `COc1ccc(C2c3c(ncn(CCN4CCOCC4)c3=N)Oc3ccc4ccccc4c32)cc1OC` (stereo unspecified), the Potency was 4.47 µM (active). Then `Cc1ccc(C)c(SCc2noc(C(=O)NC(C)C)c2C(=O)O)c1`, with “inactive”; and `CCN1CCN(Cc2c(O)ccc3c2O/C(=C\C=C\c2ccccc2)C3=O)CC1`, with 3.98 µM (active).

As for `COc1ccc(OCCOc2ccc(S(=O)(=O)N3CCCC3)cc2C(N)=O)cc1`, the Potency was 11.2 µM (active).

Regarding `COc1ccc(C(c2c(C)n(C)n(-c3ccccc3)c2=O)c2c(C)n(C)n(-c3ccccc3)c2=O)cc1`, the Potency was 14.1 µM (active).

With `CSc1ccc(C2c3[nH]c4ccccc4c3CCN2C(=O)c2ccnn2C)cc1` (stereo unspecified), the Potency was 7.08 µM (active).

`Cc1ccc(-c2cc(=O)c3ccc(F)cc3[nH]2)cc1`: the Potency is 5.01 µM (active). Then `COc1cccc(N/C(SCc2cccc([N+](=O)[O-])c2)=C(/C#N)C(N)=O)c1`, with “inactive”.

`CSc1ccccc1OCc1cc(C(=O)N(C)CCc2c(C)n[nH]c2C)no1`: the Potency was 12.6 µM (active). Consider `COc1ccc(C(=O)NC(=S)N(C)C2CCCCC2)cc1`, for which the Potency result is “inactive”.

Regarding `Clc1cccc(Cl)c1C[n+]1ccc2ccccc2c1`, the Potency is 2.82 µM (active). Then `O=C(CCC1N=C2c3ccccc3N=C(SCC(=O)NCc3ccco3)N2C1=O)NCc1ccco1` (stereo unspecified), with “inactive”. For the molecule `Cc1onc(-c2c(Cl)cccc2Cl)c1C(=O)Nc1nc(C(C)(C)C)cs1`, the Potency is 11.2 µM (active). Take `O=[N+]([O-])c1cncc([N+](=O)[O-])c1Nc1cccc(O)c1`: the Potency was 12.6 µM (active). As to `O=C1CSC(c2cccnc2)N1CCc1ccccn1` (stereo unspecified), the Potency result was “inactive”.

For `CCN(CC)CCC[C@H](C)Nc1c2ccc(Cl)cc2nc2ccc(OC)cc12`, the Potency is 0.178 µM (active). As for `O=C(N/N=C/c1ccccn1)c1cc([N+](=O)[O-])cc([N+](=O)[O-])c1`, the Potency is 10 µM (active). On to `CC1(C)CC(=O)C2=C(C1)OC1=C(C(=O)CC(C)(C)C1)C2c1ccc(O)cc1O`, for which the Potency was 7.08 µM (active). As to `Cc1nc([N+](=O)[O-])c(Br)n1CC(=O)c1ccc(Cl)cc1`, the Potency was 10 µM (active). The value for `C/C1=C\CCC2C(/C=C(\C)CC1)OC(=O)C2CN1CCCCC1` (stereo unspecified) was 12.6 µM (active).

Consider `COc1cc(-c2ccc(NC(=O)NC3CC3)c(OC)c2)ccc1NC(=O)NC1CC1`, for which the Potency was 12.6 µM (active). Consider `Cc1ccc(CN2CCC(CNS(=O)(=O)c3ccc(-c4ccc(=O)[nH]n4)s3)CC2)cc1`, for which the Potency is 5.01 µM (active). For the molecule `Cc1nc([N+](=O)[O-])c(Sc2nc3ccccc3n2C)n1Cc1ccccc1`, the Potency was 15.8 µM (active). As to `COc1cccc(NC(=O)CSc2nc3n[nH]c(C)c3c(=N)n2-c2cccc(OC)c2)c1`, the Potency was 7.94 µM (active). The value for `COc1ccc(NC(=O)CCCn2cc([N+](=O)[O-])cn2)cc1` was “inactive”; that for `Cc1cc2c(c(=O)n1Cc1ccco1)C(c1cccnc1)C(C#N)=C(N)O2` (stereo unspecified) was “inactive”; that for `Cc1ccc(-c2nnc(N3CCOCC3)c3ccccc23)cc1S(=O)(=O)NCC1CCCO1` (stereo unspecified) was 7.08 µM (active). For the molecule `Cn1c(=O)c2c([nH]c(=O)n2C)n(C)c1=O`, the Potency result was “inactive”. Consider `COc1cc(/C=C/C(=O)NC(=O)c2ccccc2O)ccc1OC(C)=O`, for which the Potency was 10 µM (active). In the case of `CC(C)(C)c1nc(SCC(=O)Nc2nc3c(s2)CCCC3)c2ccccc2n1`, the Potency is 4.47 µM (active). With `COc1ccc(C#Cc2ccc3c(=O)c4ccccc4n(C)c3c2)cc1`, the Potency is 10 µM (active). The value for `CCN(CC)CCC[C@H](C)Nc1ccnc2cc(Cl)ccc12` was 0.501 µM (active). On to `CC(=O)OC[C@H]1O[C@@H](n2ncc(=O)[nH]c2=O)[C@H](OC(C)=O)[C@@H]1OC(C)=O`, for which the Potency result is “inactive”. Then `CCOc1ccc(Cl)cc1C1=CC(=O)C[C@H](c2ccc(OC)cc2)C1`, with 14.1 µM (active); and `COC(=O)C1=C(C)N(CC2CC2)C(=NCc2cc(OC)c(OC)c(OC)c2)N[C@H]1c1ccccc1`, with 12.6 µM (active); and `COc1cc(/C=C(/C(=O)c2cccs2)c2nc3ccccc3[nH]2)ccc1O`, with 8.91 µM (active). `O=C(CCCN1C(=O)/C(=C\c2cccs2)SC1=S)Nc1ccc(O)cc1`: the Potency was 11.2 µM (active).

In the case of `CS(=O)(=O)Nc1ccc(C2=NN(C(=O)c3ccco3)C(c3ccc(F)cc3)C2)cc1` (stereo unspecified), the Potency was 12.6 µM (active). `COc1ccc(C(=O)NCC(=O)N/N=C(C)\C=C\c2ccccc2)cc1OC`: the Potency entry was “inactive”. For `Cc1ccc(S(=O)(=O)N(CC(=O)NCc2ccco2)c2ccccc2C)cc1`, the Potency was 12.6 µM (active). For `Cc1sc(NC(=O)c2c(F)cccc2F)nc1-c1ccccc1`, the Potency entry was “inactive”. Turning to `CCCNC(=O)C(Cc1ccc(F)cc1)NC(=O)c1ccccc1` (stereo unspecified), the Potency was 10 µM (active). For `O=C(COC(=O)C1C2CC3OC(=O)C1C3C2)Nc1ccccc1` (stereo unspecified), the Potency result was “inactive”. Regarding `Cc1ccc(S(=O)(=O)Nc2cc(=O)[nH]c(SCc3ccc(Cl)cc3)n2)cc1`, the Potency was 11.2 µM (active). The value for `C/C(=N\NC(=O)c1ccc(Cl)c(Cl)c1)c1ccc(Br)s1` was 3.55 µM (active); that for `CCN(CC)S(=O)(=O)c1cc(NC(=O)C(C)OC(=O)c2[nH]c(C)c(C(C)=O)c2C)ccc1C` (stereo unspecified) was 4.47 µM (active); that for `Cn1nnnc1Sc1ncnc2scc(-c3cccc(F)c3)c12` was 12.6 µM (active). For the molecule `Cc1ccc2nc(CNC(=O)C3CCC(=O)N(Cc4ccccc4F)C3)cn2c1` (stereo unspecified), the Potency was 12.6 µM (active). For the molecule `COc1cccc(NC(=O)c2ccc3c(c2)C(=O)N(CC2CCCO2)C3=O)c1` (stereo unspecified), the Potency entry was “inactive”. Then `COc1ccc(-n2c(C)cc(C(=O)COC(=O)Cc3n[nH]c(=O)c4ccccc34)c2C)cc1`, with 5.62 µM (active).

Turning to `O=C(NNc1c2ccccc2nc2ccccc12)C(O)c1ccccc1` (stereo unspecified), the Potency is 12.6 µM (active). With `Cn1nnnc1Sc1ncnc2scc(-c3ccc[nH]3)c12`, the Potency was 12.6 µM (active). Take `CCCCN(CCCNC(=O)C1CCN(C(=O)c2cc3sccc3n2C)CC1)Cc1ccccc1`: the Potency is 5.62 µM (active). The value for `CCC[C@H]1C[C@H](C(=O)N[C@@H]([C@H]2O[C@@H](SC)[C@@H](O)[C@@H](O)[C@@H]2O)[C@H](C)Cl)N(C)C1` was 0.631 µM (active); that for `COc1ccc(OC)c(NC(=O)c2nc(S(=O)(=O)Cc3ccccc3)ncc2Cl)c1` was “inactive”.

With `C/C=C(\C)C(=O)NCCN1C2=NC[C@H](Cc3ccccc3)N2C[C@H]1Cc1ccc(O)cc1`, the Potency was 11.2 µM (active).

As for `CCOC(=O)Cn1c(S(=O)(=O)Cc2cccc(F)c2)nc(-c2ccccc2)c1-c1ccccc1`, the Potency was 11.2 µM (active). With `CCOC(=O)c1c[nH]c2cc(OCC(C)C)c(OCC(C)C)cc2c1=O`, the Potency was 0.199 µM (active). Consider `CCOC(=O)c1c(NC(=O)CSc2ccccc2C(=O)O)sc(C)c1C`, for which the Potency result was “inactive”. In the case of `Cc1[nH]c(C)c(S(=O)(=O)N2CCN(c3cccc(C(F)(F)F)c3)CC2)c1C(=O)N1CCCCC1`, the Potency result was “inactive”. As to `O=C(c1cccc(Cl)c1)c1nn(-c2ccccc2)c(=O)cc1C(F)(F)F`, the Potency is 12.6 µM (active). Turning to `CCN1C(=O)[C@@H]2Cc3c([nH]c4ccccc34)C(c3ccc(OC)cc3)N2C1=S` (stereo partly specified), the Potency was 15.8 µM (active).

As to `COc1cccc(S(=O)(=O)NCc2ccc(C(=O)NCc3ccccn3)cc2)c1`, the Potency entry is “inactive”. Turning to `Cc1cc(NC(=O)CN2C(=O)NC(c3ccccc3)(c3ccc(C)c(C)c3)C2=O)no1` (stereo unspecified), the Potency is 14.1 µM (active). As for `COc1cccc(CN(C(=O)c2ccccc2Br)C2CCS(=O)(=O)C2)c1` (stereo unspecified), the Potency is 15.8 µM (active).
